Counter-ions that a name gives are not always drawn. ± gives the standard deviation of the averaged measurements.
System: HT-1080
Experiment: relative cell viability with RSL3 co-treatment (fraction of control); higher = stronger protection from RSL3-induced ferroptosis (higher viability)
Conditions: 10 µM
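Also: viability read as CCK-8 absorbance at 450 nm in cells co-exposed to the GPX4 inhibitor RSL3, relative to a 0.01% DMSO vehicle control.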

Row | Structure (SMILES) | relative cell viability
1 | N#C/C(=C\c1ccc(O)c(O)c1)C(=O)NCc1ccccc1 [AG-490 (Tyrphostin B42)] | 0.55 ± 0.12
2 | C=CC(=O)Nc1cccc(Nc2nc(Nc3ccc(OCCOC)cc3)ncc2F)c1 | 0.563 ± 0.078
3 | COc1cc(OC)c(/C=C/S(=O)(=O)Cc2ccc(OC)c(NCC(=O)O)c2)c(OC)c1 | 0.7 ± 0.026
4 | N#CC1(c2ccc(NC(=O)c3cccnc3NCc3ccncc3)cc2)CCCC1 [Apatinib] | 0.643 ± 0.046
5 | COc1nccc(-c2c(-c3ccc(F)cc3)ncn2C2CCC(O)CC2)n1 (stereo not drawn) | 0.667 ± 0.16
6 | O=c1ccc2ccc(O)c(O)c2o1 [Daphnetin] | 0.85 ± 0.017
7 | CN1CCN(C2CCN(C(=O)Nc3cc(Oc4ccc(NC(=O)C5(C(=O)Nc6ccc(F)cc6)CC5)c(F)c4)ccn3)CC2)CC1 [Golvatinib (E7050)] | 0.717 ± 0.065
8 | O=c1sn(-c2cccc3ccccc23)c(=O)n1Cc1ccccc1 [Tideglusib] | 0.74 ± 0.035
9 | Clc1ccc(C2(c3ccc(-c4cn[nH]c4)cc3)CCNCC2)cc1 | 0.373 ± 0.068
10 | Cc1ccc(NC(=O)c2cccc(C(C)(C)C#N)c2)cc1Nc1ccc2ncn(C)c(=O)c2c1 | 0.507 ± 0.047
11 | Cc1ccc(Nc2nccc(N(C)c3ccc4c(C)n(C)nc4c3)n2)cc1S(N)(=O)=O | 0.597 ± 0.15
12 | COc1ccc(S(=O)(=O)N(CCO)c2ccccc2CN(C)C/C=C/c2ccc(Cl)cc2)cc1 [KN-93 Phosphate] | 0.813 ± 0.011
13 | CN1CCN(c2cccc(Nc3nc4c(-c5ccc(S(C)(=O)=O)cc5)cccn4n3)c2)CC1 | 1.21 ± 0.03
14 | CSc1cccc(Nc2ncc3cc(-c4c(Cl)cccc4Cl)c(=O)n(C)c3n2)c1 | 0.683 ± 0.1
15 | COc1cc2ncnc(Oc3cccc(NC(=O)Nc4cc(C(C)(C)C(F)(F)F)on4)c3)c2cc1OC | 0.68 ± 0.17
16 | CC(C)CCN1c2nc(Nc3cc(F)c(O)c(F)c3)ncc2N(C)C(=O)C1C (stereo not drawn) | 0.717 ± 0.14
17 | CN1CCC(Nc2nc(Nc3ccc(Oc4ccccc4)cc3)c3c(=O)[nH]cc(Br)c3n2)CC1 | 0.68 ± 0.087
18 | C[C@@H](Oc1cc(-n2cnc3ccc(CN4CCN(C)CC4)cc32)sc1C(N)=O)c1ccccc1C(F)(F)F | 0.573 ± 0.042
19 | Cc1ncc(-c2ccnc(Nc3ccc(S(C)(=O)=O)cc3)n2)n1C(C)C | 0.43 ± 0.095

Row | Structure (SMILES) | relative cell viability
20 | Cc1c(F)cc(C(=O)NC2CC2)cc1-c1ccc(C(=O)NCC(C)(C)C)cn1 | 0.563 ± 0.12
21 | CNC(=O)c1ccccc1Nc1nc(Nc2ccc(N3CCOCC3)cc2OC)ncc1Cl | 0.247 ± 0.07
22 | Nc1ncnc2c1c(-c1cnc3[nH]ccc3c1)nn2C1CCCC1 | 0.397 ± 0.092
23 | Cc1cc(Nc2ncc(Cl)c(Nc3ccccc3S(=O)(=O)C(C)C)n2)c(OC(C)C)cc1C1CCNCC1 [Ceritinib (LDK378)] | 0.513 ± 0.057
24 | CN1CCN(c2ccc(-c3ccncc3-c3cc(F)c(O)c(F)c3)cc2)CC1 | 0.48 ± 0.25
25 | CCn1c(=O)c(-c2ccc(-c3cncs3)cc2Cl)cc2cnc(Nc3ccc(N4CCN(C)CC4)cc3)nc21 | 0.833 ± 0.032
26 | Cc1ccc(C(=O)Nc2ccc(CN3CCN(C)CC3)c(C(F)(F)F)c2)cc1C#Cc1cnc2cccnn12 | 0.64 ± 0.11
27 | CC(=O)c1c(C)c2cnc(Nc3ccc(N4CCNCC4)cn3)nc2n(C2CCCC2)c1=O | 0.623 ± 0.074
28 | Nc1ccc(C(=O)Nc2cccc(-c3nc(N4CCOCC4)c4oc5ncccc5c4n3)c2)cn1 | 0.303 ± 0.067
29 | COc1cc2ncnc(Nc3ccc(F)c(Cl)c3)c2cc1OCCCN1CCOCC1 [Gefitinib (ZD1839)] | 0.66 ± 0.072
30 | O=C(O)c1ccc(-c2c[nH]c3ncc(-c4ccccc4)cc23)cc1C1CCCC1 | 0.81 ± 0.017
31 | O=S(=O)(c1cccc2cnccc12)N1CCCNCC1 [Fasudil (HA-1077) HCl] | 1.13 ± 0.1
32 | Cc1nc(Nc2cnn(C3CCNCC3)c2)nc2c1N(C)C(=O)c1cc3ccccc3cc1N2C | 0.627 ± 0.09
33 | O=C(Nc1ccc(-c2ccnc(Nc3ccc(N4CCOCC4)cc3)n2)cc1)C1CCCN1 (stereo not drawn) | 0.443 ± 0.1
34 | CN1CC[C@H](c2c(O)cc(O)c3c(=O)cc(-c4ccccc4Cl)oc23)[C@H](O)C1 [Flavopiridol HCl] | 0.763 ± 0.17
35 | CC[C@@](C)(Nc1ccnc(-c2c[nH]c3ncccc23)n1)C(=O)NCC(F)(F)F [Decernotinib (VX-509)] | 0.823 ± 0.042
36 | COc1ccc(-c2ccc3c(N4CCOCC4)nc(N4C[C@@H](C)O[C@@H](C)C4)nc3n2)cc1CO | 0.7 ± 0.07
37 | CNC(=O)c1cc(Oc2ccc3nc(N[C@@H]4CCCC[C@H]4O)sc3c2)ccn1 | 0.767 ± 0.05
38 | Cc1csc(-c2nnc(Nc3ccc(Oc4ncccc4-c4ccnc(N)n4)cc3)c3ccccc23)c1 | 0.56 ± 0.087
